Measured values from ChEMBL document CHEMBL3988442, “University of Dundee, Small-Polar-MMV Screening Library” (2021).
For some assays here: Entries with a potency or affinity are not part of this list.

Legend:
Parameters in all cases: scale not given: direction of the effect not stated beside the values
[1] = biological target: Protein translocase subunit SecA (Escherichia coli (strain K12)) (UniProt P10408); assay: Assay to Identify E. coli SecA ATPase Inhibitors; format: functional; details: 30 µM
Sequence of Protein translocase subunit SecA (Escherichia coli (strain K12)) (P10408 whole entry): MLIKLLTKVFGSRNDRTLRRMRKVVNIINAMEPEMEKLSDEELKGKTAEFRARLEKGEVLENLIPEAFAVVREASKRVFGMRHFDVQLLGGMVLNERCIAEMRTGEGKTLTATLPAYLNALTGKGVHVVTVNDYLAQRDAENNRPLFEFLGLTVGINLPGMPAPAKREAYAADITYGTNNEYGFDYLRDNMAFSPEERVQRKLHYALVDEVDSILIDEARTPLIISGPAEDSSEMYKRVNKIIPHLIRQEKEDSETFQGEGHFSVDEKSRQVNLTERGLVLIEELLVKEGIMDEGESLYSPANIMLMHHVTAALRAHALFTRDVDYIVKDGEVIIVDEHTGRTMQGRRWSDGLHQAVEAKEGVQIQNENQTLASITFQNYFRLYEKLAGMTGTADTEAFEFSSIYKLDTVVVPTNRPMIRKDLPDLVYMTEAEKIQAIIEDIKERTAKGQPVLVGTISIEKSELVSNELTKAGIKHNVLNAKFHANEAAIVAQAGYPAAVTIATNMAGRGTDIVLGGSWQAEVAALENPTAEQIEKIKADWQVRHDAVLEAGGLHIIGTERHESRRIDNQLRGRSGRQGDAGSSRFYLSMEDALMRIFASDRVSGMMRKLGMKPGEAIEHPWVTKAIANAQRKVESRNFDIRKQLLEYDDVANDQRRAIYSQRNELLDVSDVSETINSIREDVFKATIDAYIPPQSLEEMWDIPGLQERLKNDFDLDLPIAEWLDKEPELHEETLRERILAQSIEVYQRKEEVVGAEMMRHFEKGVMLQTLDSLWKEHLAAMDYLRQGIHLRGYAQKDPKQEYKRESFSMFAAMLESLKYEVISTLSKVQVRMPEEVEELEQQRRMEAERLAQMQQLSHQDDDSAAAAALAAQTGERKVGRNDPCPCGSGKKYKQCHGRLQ

[2] = biological target: T1, Ubiquitin-activating enzyme e1, putative (Leishmania donovani (strain BPK282A1)) (UniProt E9BSI1); assay: Leishmania donovani Ubiquitin Activating Enzyme (LdE1); format: functional; details: 30 µM
T1 sequence (whole entry): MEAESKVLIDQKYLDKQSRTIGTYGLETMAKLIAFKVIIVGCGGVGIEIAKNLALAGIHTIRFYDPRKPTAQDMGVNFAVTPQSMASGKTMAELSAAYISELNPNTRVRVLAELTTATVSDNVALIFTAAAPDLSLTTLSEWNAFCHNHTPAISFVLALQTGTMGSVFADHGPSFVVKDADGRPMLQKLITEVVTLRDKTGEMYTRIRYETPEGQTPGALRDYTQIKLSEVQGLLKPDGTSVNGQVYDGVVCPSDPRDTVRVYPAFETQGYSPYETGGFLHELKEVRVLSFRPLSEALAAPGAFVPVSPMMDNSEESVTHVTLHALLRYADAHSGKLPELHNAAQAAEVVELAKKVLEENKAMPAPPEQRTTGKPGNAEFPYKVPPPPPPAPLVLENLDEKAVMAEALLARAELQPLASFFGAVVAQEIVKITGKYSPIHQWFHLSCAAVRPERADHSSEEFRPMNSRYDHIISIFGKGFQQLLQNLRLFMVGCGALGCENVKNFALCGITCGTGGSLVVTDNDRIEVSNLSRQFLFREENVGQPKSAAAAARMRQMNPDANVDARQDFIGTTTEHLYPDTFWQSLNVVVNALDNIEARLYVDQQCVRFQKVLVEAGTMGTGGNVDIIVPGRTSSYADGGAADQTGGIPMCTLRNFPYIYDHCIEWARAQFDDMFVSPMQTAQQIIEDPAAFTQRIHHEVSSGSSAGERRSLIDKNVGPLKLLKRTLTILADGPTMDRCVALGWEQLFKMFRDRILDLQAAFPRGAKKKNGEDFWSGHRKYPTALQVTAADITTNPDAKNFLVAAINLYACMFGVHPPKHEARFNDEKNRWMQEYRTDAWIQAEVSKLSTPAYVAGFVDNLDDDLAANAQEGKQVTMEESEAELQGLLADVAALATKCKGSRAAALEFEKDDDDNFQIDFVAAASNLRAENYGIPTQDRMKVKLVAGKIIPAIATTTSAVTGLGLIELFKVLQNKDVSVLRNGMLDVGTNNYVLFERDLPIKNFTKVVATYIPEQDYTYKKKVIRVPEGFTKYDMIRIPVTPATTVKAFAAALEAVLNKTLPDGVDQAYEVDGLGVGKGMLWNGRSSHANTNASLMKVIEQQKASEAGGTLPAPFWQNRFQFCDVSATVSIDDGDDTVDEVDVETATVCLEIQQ

[3] = biological target: AMP-activated protein kinase, AMPK (Homo sapiens) (UniProt P54646+O43741+P54619+Q9UGJ0+Q9Y478+Q13131+Q9UGI9); assay: AMP-dependent Kinase enzyme assay. An in vitro enzyme assay that detects ADP turnover that is directly proportional to AMPK activity. This uses naive AMPK that is activated during the assay with MK-8722; format: functional; details: 30 µM
[4] = biological target: Sialic acid-binding Ig-like lectin 9 (Homo sapiens) (UniProt Q9Y336); assay: Hs-Siglec9 ALPHAscreen SOP 20170721; details: 10 µM
Sequence of Sialic acid-binding Ig-like lectin 9 (Homo sapiens) (Q9Y336 whole entry): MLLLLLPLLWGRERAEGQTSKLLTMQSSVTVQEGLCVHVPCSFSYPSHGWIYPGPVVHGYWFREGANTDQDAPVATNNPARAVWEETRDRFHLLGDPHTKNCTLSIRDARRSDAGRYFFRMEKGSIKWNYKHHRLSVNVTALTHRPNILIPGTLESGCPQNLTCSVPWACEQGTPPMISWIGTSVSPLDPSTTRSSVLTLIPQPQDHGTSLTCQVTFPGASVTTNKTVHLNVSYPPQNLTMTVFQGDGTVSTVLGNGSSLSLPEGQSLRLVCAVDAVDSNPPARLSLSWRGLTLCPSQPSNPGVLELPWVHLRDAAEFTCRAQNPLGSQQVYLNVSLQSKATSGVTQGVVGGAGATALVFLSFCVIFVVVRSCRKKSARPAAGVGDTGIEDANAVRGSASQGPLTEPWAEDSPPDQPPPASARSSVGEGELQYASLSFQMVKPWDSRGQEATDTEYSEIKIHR

Trypanosoma cruzi = assay: Trypanosoma cruzi phosphomannomutase and mannose-1-phosphate guanylyltransferase assay; format: functional; details: 10 µM
[5] = biological target: T2, Arginase-2, mitochondrial (Homo sapiens) (UniProt P78540); assay: in vitro enzyme assay to detect the production of urea directly proportional to the activity of Arginase II; format: functional; details: 33.3 µM; note: in the data most compounds retested in dose-response had high values
T2 sequence (whole entry): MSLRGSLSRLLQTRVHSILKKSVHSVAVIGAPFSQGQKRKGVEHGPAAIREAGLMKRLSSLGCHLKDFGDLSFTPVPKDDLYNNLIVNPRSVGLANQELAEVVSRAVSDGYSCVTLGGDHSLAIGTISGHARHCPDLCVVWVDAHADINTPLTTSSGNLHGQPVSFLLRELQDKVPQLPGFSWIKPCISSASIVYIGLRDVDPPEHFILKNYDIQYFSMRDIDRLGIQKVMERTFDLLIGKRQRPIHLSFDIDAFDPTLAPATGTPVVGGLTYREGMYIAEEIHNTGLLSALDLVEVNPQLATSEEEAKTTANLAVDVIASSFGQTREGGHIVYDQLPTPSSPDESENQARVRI

[6] = biological target: T3, Proteasome subunit beta (Trypanosoma cruzi) (UniProt O96673); assay: Trypanosoma cruzi proteasome chymotrypsin-like activity (TcProtChymo) assay.; note: in the data most compounds retested in dose-response had high values; format: functional; details: 9.37 µM
T3 sequence (whole entry): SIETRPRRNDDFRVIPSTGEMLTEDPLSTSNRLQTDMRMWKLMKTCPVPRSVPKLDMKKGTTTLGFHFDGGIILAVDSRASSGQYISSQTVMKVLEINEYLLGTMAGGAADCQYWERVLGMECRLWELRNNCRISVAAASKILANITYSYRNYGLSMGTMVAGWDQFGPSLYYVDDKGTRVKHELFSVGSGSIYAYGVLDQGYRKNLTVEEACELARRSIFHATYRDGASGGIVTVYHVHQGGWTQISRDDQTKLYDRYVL

Homo sapiens = species on record: Homo sapiens; assay: To identify inhibition of the IFN signalling (Jak-Stat) pathway via expression of an eGFP reporter gene under the control of an IFN-stimulated response element (ISRE) containing MxA promoter.; format: functional; details: 30 µM
[7] = biological target: T4, Tyrosyl-tRNA synthetase, putative (Trypanosoma cruzi (strain CL Brener)) (UniProt Q4DSP6); assay: Trypanosoma cruzi tyrosyl tRNA synthetase (TcYRS) _High Tyrosine SOP; format: functional; details: 30 µM; note: in the data most compounds retested in dose-response had high values
T4 sequence (whole entry): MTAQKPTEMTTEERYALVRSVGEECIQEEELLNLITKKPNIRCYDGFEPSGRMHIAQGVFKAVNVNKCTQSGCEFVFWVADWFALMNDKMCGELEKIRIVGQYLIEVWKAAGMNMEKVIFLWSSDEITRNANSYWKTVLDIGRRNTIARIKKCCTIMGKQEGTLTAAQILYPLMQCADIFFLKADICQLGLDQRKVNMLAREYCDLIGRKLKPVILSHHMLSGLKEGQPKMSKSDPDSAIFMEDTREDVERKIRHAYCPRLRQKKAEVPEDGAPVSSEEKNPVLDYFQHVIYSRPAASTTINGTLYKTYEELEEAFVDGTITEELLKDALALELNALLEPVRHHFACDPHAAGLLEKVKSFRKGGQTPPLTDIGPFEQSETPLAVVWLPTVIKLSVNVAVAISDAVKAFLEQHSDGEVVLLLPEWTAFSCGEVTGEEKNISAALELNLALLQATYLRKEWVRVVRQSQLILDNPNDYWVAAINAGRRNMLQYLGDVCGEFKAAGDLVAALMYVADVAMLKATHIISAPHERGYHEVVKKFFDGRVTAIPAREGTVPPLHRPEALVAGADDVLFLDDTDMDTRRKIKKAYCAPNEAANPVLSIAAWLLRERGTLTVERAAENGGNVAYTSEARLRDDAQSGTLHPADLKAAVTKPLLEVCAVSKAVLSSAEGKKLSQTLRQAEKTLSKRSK

[8] = biological target: T4, Tyrosyl-tRNA synthetase, putative (Trypanosoma cruzi (strain CL Brener)); assay: Trypanosoma cruzi tyrosyl tRNA synthetase (TcYRS) SOP; format: functional; details: 30 µM
[9] = biological target: Chromo domain-containing protein 1 (Saccharomyces cerevisiae (strain ATCC 204508 / S288c) (Baker's yeast)) (UniProt P32657); assay: ScCHD-1 Enzyme Inhibition Assay; format: functional; details: 30 µM; note: in the data most compounds retested in dose-response had high values
Sequence of Chromo domain-containing protein 1 (Saccharomyces cerevisiae (strain ATCC 204508 / S288c) (Baker's yeast)) (P32657 whole entry, the tested form may be a part): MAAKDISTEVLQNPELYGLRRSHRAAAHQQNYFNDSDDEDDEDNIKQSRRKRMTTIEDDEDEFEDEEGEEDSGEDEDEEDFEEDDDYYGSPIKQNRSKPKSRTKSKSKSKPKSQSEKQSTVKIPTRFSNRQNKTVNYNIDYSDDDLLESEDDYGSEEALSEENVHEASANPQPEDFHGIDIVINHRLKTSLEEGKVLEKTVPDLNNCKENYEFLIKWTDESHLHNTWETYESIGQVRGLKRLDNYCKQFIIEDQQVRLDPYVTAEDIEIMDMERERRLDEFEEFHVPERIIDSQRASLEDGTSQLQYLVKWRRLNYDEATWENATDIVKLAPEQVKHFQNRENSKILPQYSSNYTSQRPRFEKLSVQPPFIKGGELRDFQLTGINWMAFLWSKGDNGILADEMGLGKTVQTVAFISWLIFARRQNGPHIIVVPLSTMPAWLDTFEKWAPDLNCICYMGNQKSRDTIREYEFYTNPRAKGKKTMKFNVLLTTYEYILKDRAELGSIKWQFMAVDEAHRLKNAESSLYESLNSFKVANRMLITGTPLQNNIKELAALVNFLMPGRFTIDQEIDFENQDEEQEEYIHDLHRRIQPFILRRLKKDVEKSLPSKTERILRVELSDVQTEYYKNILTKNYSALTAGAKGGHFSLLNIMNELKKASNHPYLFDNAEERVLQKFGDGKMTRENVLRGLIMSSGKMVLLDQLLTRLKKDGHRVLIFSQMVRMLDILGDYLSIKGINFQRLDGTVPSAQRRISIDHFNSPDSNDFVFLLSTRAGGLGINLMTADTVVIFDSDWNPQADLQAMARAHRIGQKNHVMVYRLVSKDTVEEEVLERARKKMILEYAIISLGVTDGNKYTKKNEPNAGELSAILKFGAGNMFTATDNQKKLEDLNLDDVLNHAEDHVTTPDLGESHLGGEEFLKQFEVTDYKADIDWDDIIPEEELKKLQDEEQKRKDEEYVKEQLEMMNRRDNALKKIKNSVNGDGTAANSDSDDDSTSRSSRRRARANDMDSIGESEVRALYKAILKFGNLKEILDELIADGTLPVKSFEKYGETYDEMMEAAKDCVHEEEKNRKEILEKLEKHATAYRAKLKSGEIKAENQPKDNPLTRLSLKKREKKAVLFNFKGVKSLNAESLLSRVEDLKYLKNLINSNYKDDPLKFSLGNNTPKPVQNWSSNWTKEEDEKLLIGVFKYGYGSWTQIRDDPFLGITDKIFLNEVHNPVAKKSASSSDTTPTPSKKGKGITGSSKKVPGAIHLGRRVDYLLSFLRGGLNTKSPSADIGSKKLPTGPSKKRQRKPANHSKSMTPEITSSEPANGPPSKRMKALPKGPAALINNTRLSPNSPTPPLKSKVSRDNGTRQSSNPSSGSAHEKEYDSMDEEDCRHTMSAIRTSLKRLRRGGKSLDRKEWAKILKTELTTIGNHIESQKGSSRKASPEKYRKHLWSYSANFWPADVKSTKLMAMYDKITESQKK

| SMILES | Percent Effect [1] [%] | Percent Effect [2] [%] | Percent Effect [3] [%] | Percent Effect [4] [%] | Percent Effect (Trypanosoma cruzi) [%] | Percent Effect [5] [%] | Percent Effect [6] [%] | Percent Effect (Homo sapiens) [%] | Percent Effect [7] [%] | Percent Effect [8] [%] | Percent Effect [9] [%] |
| --- | --- | --- | --- | --- | --- | --- | --- | --- | --- | --- | --- |
| Cn1nc(C2CCCN(C(=O)Cc3ccsc3)C2)c2nccnc21 (stereo not given) | -5.11 | 9.46 | 7.86 | 10.4 | -5.14 | -1.16 | 8.89 | 23.9 | -1.07 | 6.49 | -13.9 |
| O=C(NC1=NCCCN1c1ccc(Cl)cc1)c1cccc(Cl)c1 | -4.08 | -5.2 | 0.353 | -0.0638 | -6.39 | 1.38 | 15.1 | 3.87 | -5.38 | -8.64 | 0.69 |
| CCc1nc(CN2CCN(c3ncnc4cc(F)ccc34)CC2)no1 | -8.93 | 0 | -0.509 | 2.81 | -3.44 | 0 | 9.65 | 75.3 | -3.23 | -6.17 | 1.03 |
| Cc1cc(NC(=O)CN2CCCC2c2noc(C3CC3)n2)no1 (stereo not given) | -4.72 | 13.7 | 11.2 | 9.93 | 5.68 | -0.909 | 16.9 | 5.99 | 3.23 | 15 | 22.7 |
| CN(CC(=O)NC1(C#N)CCCC1)C1CCCN(c2cccnn2)C1 (stereo not given) | -3.01 | 7.89 | -63.6 | 7.82 | 8.12 | 2.16 | 11.6 | -30.1 | 6.4 | 18.5 | -6.35 |
| CC1CCN(CCCNS(=O)(=O)c2cccc(F)c2)CC1 | -4.57 | 7.79 | 0.601 | 5.46 | -2.46 | -13.8 | 0.166 | -11.1 | 5.38 | 13.6 | -2.91 |
| Cc1cc(C)n(CC2CCCN2C(=O)CCc2cscn2)n1 (stereo not given) | -2.42 | -5.26 | 7.92 | -2.27 | 8.08 | 1.92 | -4.51 | -4.45 | -0.49 | 0 | 1.57 |
| O=C(Cc1ccc2c(c1)CCO2)N1CCCCC1Cn1cccn1 (stereo not given) | -5.85 | 10.5 | 0.878 | 4.66 | 2.24 | -5.92 | 7.19 | 7.18 | 5.32 | 7.79 | -7.71 |
| c1ccc2c(N3CCCC3Cn3cccn3)ncnc2c1 (stereo not given) | -2.93 | 21.6 | -4.33 | 6.84 | 2.88 | 2.77 | 10.2 | 50.9 | 6.93 | 28.1 | -8.26 |
| CSCc1cccc(C(=O)N2CCN(CC(C)O)CC2)c1 (stereo not given) | -1.86 | -2.6 | -1.05 | 3.73 | -7.68 | 2.13 | 11.8 | 17.2 | 1.94 | -2.44 | -1.72 |
